Values joined by “and” are separate entries in the source; they are usually repeats but may differ in a detail not shown here. Equal entries are not always repeated. This is part of a sample that, as a whole, favours compounds with a hit. Of some 83,000 tested, about 20% had one in any assay.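 Results are percent growth after 48 hours of single-concentration exposure. 100 means growth as in untreated cells, lower positive values show inhibition; negative values down to -100 show cell death.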 Active and inactive are the calls of the source. The calls were made as follows: active = growth percent below 10; inactive = the rest.
System: MDA-MB-468 breast
Assay: NCI-60 one-dose screen, 48 h (100 = growth as untreated, 0 = no growth, -100 = all killed)
Conditions: 10 µM unless noted

Structure (SMILES)	growth
Clc1ccc(C2CC(c3cccc(Nc4ccncc4)c3)=NN2c2ccc(Cl)cc2)cc1 (stereo unspecified)	-35.3% (active)
C=CCn1c(SCC(=O)Nc2ccc(C(=O)/C=C/c3cc4cc(OC)ccc4nc3Cl)cc2)nnc1-c1ccc(Br)cc1	85.7% (inactive)
O=C(/C=C/C12c3ccccc3C(c3ccccc31)C1C(=O)NC(=O)C12)c1ccc(Cl)cc1 (stereo unspecified)	-19.5% (active)
COc1cc2c(c(OC)c1OC)C(=O)CC(c1cccc(C(=O)Nc3ccccc3Br)c1)O2 (stereo unspecified)	79.1% (inactive)
Cc1ccc(NS(=O)(=O)c2cc(C)ccc2C)cc1	0.244% (active)
NC(=O)NCC1CCCCC1	98% (inactive)
Cn1ccnc1C(=O)/C=C/c1ccc(NC(=O)c2c(F)c(F)c(F)c(F)c2F)cc1	92.1% (inactive)
CCCCCCNc1cc(C)nc2ccc(OC)cc12	-10.9% (active)
Clc1ccc(-n2cnc3c(Cl)ncnc32)cc1Cl	48.3% (inactive)
COc1ccc2oc(=O)cc(CN3C(=O)S/C(=C\c4ccc(Cl)cc4)C3=O)c2c1	101% (inactive)
NS(=O)(=O)c1cc(C2(O)NC(=O)c3ccccc32)ccc1Cl (stereo unspecified)	102% (inactive)
O=C(NS(=O)(=O)c1ccccc1)n1cc(-c2ccncc2)c(-c2ccc(Cl)c(O)c2)n1	96.5% (inactive)
Nc1n[nH]c2cc(F)c([C@@H]3Nc4ccc5[nH]ncc5c4[C@H]4C5CCC(C5)[C@@H]34)cc12 (stereo partly specified)	-11.7% (active)
COc1ccc(/C=C/C(=O)c2ccc(NC(=O)CSc3nnc(-c4ccc(OC)cc4)n3-c3ccccc3)cc2)cc1	106% (inactive)
CCOC(=O)Nc1ccc(-c2nc(-c3cccc(OC)c3)c(-c3ccnc(Br)c3)[nH]2)cc1	25.9% (inactive)
Clc1ccc(-c2cnc3nonc3n2)s1	49.6% (inactive)
O=C(Nc1ccc(Oc2cccc(F)c2)c(Cl)c1)c1cccnc1	-9.22% (active)
COc1cc(C(C)n2cc(-c3ccccc3)nn2)ccc1OC1CCCCC1 (stereo unspecified)	8.89% (active)
C[C@H]1[C@H](C)CC[C@]2(C(=O)N3CCN(C)CC3)CC[C@]3(C)C(=CC[C@@H]4[C@@]5(C)C/C(=C/c6ccco6)C(=O)C(C)(C)[C@@H]5CC[C@]43C)[C@H]12	19.2% [100 µM] (inactive)
CNC(=O)CCN1CCN(CC/C=C2\c3ccccc3Sc3ccc(Cl)cc32)CC1	72.5% (inactive)
Nc1ccc2ccc(NS(=O)(=O)N3CCCCC3)cc2c1	7.79% (active)

Structure (SMILES)	growth
CCN(CC)CCCCCCNc1cc(OC)c(Cl)c2cccnc12	32.1% (inactive)
COc1ccc(-c2cnc3ccnn3c2-c2cc(OC)c(OC)c(OC)c2)cc1	2.83% (active)
CSCc1ncc(-c2ccc(C(F)(F)F)cc2)c(NC2CCCCCC2)n1	85.7% [25 µM] (inactive)
COC(=O)C1=C(C)NC(C)=C(C(=O)OCC(C)C)C1c1ccccc1[N+](=O)[O-] (stereo unspecified)	44.7% (inactive)
CCN(CC)CCCCNc1ccc(NCCCCN(CC)CC)c2c1C(=O)c1ccccc1C2=O	106% (inactive)
COc1ccc(-c2nc(-c3nc4cc(Cl)c(F)cc4[nH]3)c3ccccn23)cc1	54.6% (inactive)
Nc1c2c(c(O)c3c1=C(CO)C=N3)=NCCS2=O (stereo unspecified)	-79.6% (active)
Fc1cc2[nH]ncc2c2c3c(c(-c4cn[nH]c4)nc12)CCCC3	-22.4% (active)
CN1CCN(c2ccc(Nc3nc(NCCCNS(=O)(=O)c4ccccc4)c4sccc4n3)cc2)CC1	30.3% (inactive)
CC(=O)N1N=C(c2ccc(C)cc2)CC1c1ccc(Oc2ccc(Br)cc2)cc1 (stereo unspecified)	75% (inactive)
CCCc1nc2ccccn2c1Nc1ccc(C(=O)NO)cc1	87.9% (inactive)
Nc1c(C(=O)Nc2ccccc2Cl)sc2nc3c(cc12)C(O)CCC3 (stereo unspecified)	25.7% (inactive)
CC(C)c1[nH]nc2c(NCc3ccc(-c4ccccn4)cc3)nc(SCCN)nc12	-60.3% (active)
O=c1oc2ccc(-c3ccc(F)cc3F)cc2c(=O)n1-c1cccc(C(F)(F)F)c1	-12.8% (active) and -5.33% (active)
CC1=N/C(=C\c2cccc(Br)c2)C(=O)O1	107% (inactive)
Oc1ccccc1-c1nnc(CNc2ccc(Cl)cc2)o1	-2.17% (active)
CC1(C)CC([P+](c2ccccc2)(c2ccccc2)c2ccccc2)=NN1	-12.9% (active)
Fc1cnccc1C1CC(c2ccc(N3CCNCC3)cc2)=NN1 (stereo unspecified)	114% (inactive)
O=S(=O)(Nc1ccc2c(c1)OCO2)c1ccc(-c2cnc(C3CC3)o2)cc1	-3.85% (active)
C=C1C(=O)O[C@H]2[C@H]1CC/C(COC(=O)/C=C/C(=O)NCc1ccc(Cn3c(=O)sn(-c4ccccc4)c3=O)cc1)=C\CC[C@@]1(C)O[C@@H]21	-43.4% (active)
Cc1nc2ccccc2c(/C=C/c2ccc(F)cc2)c1C(=O)/C=C/c1ccccc1	17% (inactive)

Structure (SMILES)	growth
COc1ccc(/C=N/NC(=O)COCC(=O)N/N=C/c2ccc(OC)cc2)cc1	100% (inactive)
COC(=O)[C@]12CC[C@@H](C)[C@H](C)[C@@H]1C1=CC[C@@H]3[C@@](C)(CC#N)C4=C(C[C@@]3(C)[C@]1(C)CC2)OC[C@]4(C)C=O	-83% (active)
O=C(Nc1ccc(Cl)c(C(F)(F)F)c1)Nc1ccc(-c2cccnc2)cc1N1CCC(CO)CC1	12.6% (inactive)
O=C(Nc1cccc([N+](=O)[O-])c1)c1ccc(Cl)c(Cl)c1	64.2% (inactive)
COc1ccc(/C(C)=N/NC(=O)CSc2nc3ccccc3c(=O)n2Cc2ccc(S(N)(=O)=O)cc2)c(OC)c1	93.9% (inactive)
CNC(=O)c1cc(N2CCc3cc(NC(=O)Nc4ccc(N5CCN(C)CC5)c(C(F)(F)F)c4)ccc32)ccn1	77.9% (inactive)
CCN(CC)CCCC(Nc1c2ccc(Cl)cc2nc2ccc(OC)cc12)c1ccc(F)cc1 (stereo unspecified)	90.5% (inactive)
Cc1c2c(cc[n+]1Cc1ccccc1)c1ccc(OCC3CCCCC3)cc1n2CC1CCCCC1	-86.6% (active)
COc1cccc(N2CCN(c3ncnc4c3[nH]c3ccc(F)cc34)C[C@H]2C)c1	27.5% (inactive)
O=C(CCl)N(c1ccccc1)c1ccccc1	104% (inactive)
C/C(=C(\c1ccc(OCCN2CCOCC2)cc1)c1ccc(OC(=O)C2CCCCC2)cc1)c1ccc(Cl)cc1	79.2% (inactive)
COc1ccc(C2=NNC(c3cc(Cc4ccc(O)c(C5CC(c6ccc(OC)cc6)=NN5)c4)ccc3O)C2)cc1 (stereo unspecified)	65% (inactive)
CCNc1ccc2ccccc2c1N=Nc1ccc(N=Nc2ccccc2)cc1	104% (inactive)
Cc1c(Cl)c(C)c(Cc2c(C)c(Cl)c(C)c(Cl)c2O)c(O)c1Cl	-8.25% (active)
COc1cc(/C(C)=C(\c2ccc(Cl)cc2)c2ccc(OCCN3CCCC3)cc2)ccc1F	57.3% (inactive)
O=S(=O)(NCCCNc1nccc(-n2cnc3ccccc32)n1)c1ccc(F)cc1	50.2% (inactive)
CCCCCCCCCCCCCCCCOc1ccc(C)cc1	106% (inactive)
S=C(NCCNC(=S)[S][Sn]([c]1ccccc1)([c]1ccccc1)[c]1ccccc1)[S][Sn]([c]1ccccc1)([c]1ccccc1)[c]1ccccc1	-97.9% (active)
Cn1nc(CC#N)c2c(=N)n(N)cnc21	106% (inactive)
CC/C(=C(\c1ccc(O)cc1)c1ccc(OCCN(C)CCN(C)C(=O)CCC(=O)c2c(C)[nH]c(/C=C3\N=C(c4ccc[nH]4)C=C3OC)c2C)cc1)c1ccccc1	65.9% (inactive)
O=C1[C@@H]2Cc3c([nH]c4ccccc34)[C@H](c3ccc(Cl)cc3)N2C(=O)CN1C1CCN(Cc2ccccc2)CC1	23.1% (inactive)

Structure (SMILES)	growth
COCCn1cc(-c2csc(-c3cn(C)c4ccc(F)cc34)n2)c2cccnc21	21.3% (inactive)
O=C(NNc1nc2cc(F)cc(F)c2n2cccc12)c1ncccn1	3.64% (active)
COc1ccc(-c2nc(S(=O)(=O)c3ccccc3)c(S(=O)CC(=O)N3CCC(C)CC3)o2)cc1 (stereo unspecified)	-15% (active)
CC(=O)Nc1nc(C)c(C(=O)N/N=C/N2CCCCC2)s1	101% (inactive)
CCN1CCN(c2nc(NNC(=O)c3cccc(OC)c3)nc(N3CCN(C(c4ccccc4)c4ccccc4)CC3)n2)CC1	54.7% (inactive)
O=C(/C=C/c1ccc(Cl)cc1)c1ccc(Br)cc1	107% (inactive)
CC1=NN(c2ccc(Cl)cc2)CC1(C)N=O (stereo unspecified)	7.84% (active)
O=[N+]([O-])c1ccc(Nc2nc(NCCN3CCOCC3)ncc2[N+](=O)[O-])cc1	70.8% (inactive)
CCOC(=O)c1c(C)nc2c(c1N)C(=O)C(=O)N2Cc1ccc(OC)cc1	95% (inactive)
CCOc1cc2ncc(C#N)c(Nc3ccc(OCc4cccc(F)c4)c(Cl)c3)c2cc1NC(=O)CCCCC1CCSS1 (stereo unspecified)	70.4% (inactive)
CCOC(=O)c1cc2c(n1Cc1ccccc1)-c1oncc1CCC2	60.2% (inactive)
OC1CCN(CCCOc2c3ccccc3nc3c2oc2ccccc23)CC1	-16.4% (active)
O=C1CSC(c2ccccc2Cl)N1c1nnc(-c2ccncc2)o1 (stereo unspecified)	98.4% (inactive)
C=C1C(=O)O[C@H]2[C@H]1CC/C(COC(=O)CCCC(=O)OC/C1=C/CC[C@@]3(C)O[C@H]3[C@H]3OC(=O)C(=C)[C@@H]3CC1)=C\CC[C@@]1(C)O[C@@H]21	-19.1% (active)
CCCCCCCCCCCCCCn1cc(C2=C(c3coc4ccc(OC)cc34)C(=O)NC2=O)c2ccccc21	104% (inactive)
c1cnc2[nH]cc(-c3csc(-c4cn(CCCN5CCOCC5)c5ccccc45)n3)c2c1	26.2% (inactive)
CC(=O)Nc1ccc(/C=N/N2CCCCCC2)cc1	98.6% (inactive)
O=C1NC(=Nc2ccc(O)cc2)S/C1=C\c1cccc(Cl)c1	44.5% (inactive)

Reference: PubChem BioAssay (NCI)
